Rab9 promoter act – Rab9 promoter activation. Huh7 Rab9 promoter-luciferase reporter, luminescence, 24 h. Potency, µM (series often up to 9.22 µM), most hits filed as activators. hit rate 2.8% among 320,000. AID 485297; also: nearly all actives have a fitted effect of over 60% in size
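Luminescence read-out: Huh7 cells stably expressing Rab9-luciferase, treated 24 h with compound at 37 °C, then lysed with luciferase reagent for 10 min at ambient before reading.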
Luc counter – blocks Kinase-Glo luciferase, a counter-screen artifact; Q27757; Kinase-Glo luciferase, ATP luminescence, 8 min; Potency, µM (series often up to 38.3 µM), hits mostly inhibitors; hit rate 0.28% among 200,000; also: nearly all actives have a fitted effect of over 60% in size
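Compound is pinned into ATP-containing buffer (10 uM ATP, imidazole pH 7.2, 7 mM MgCl2). Kinase-Glo luciferase reagent is then added. Light output is recorded following an 8-min room-temperature incubation.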
ELG1 genotoxic – genotoxicity induction in ELG1-luciferase HEK293T cells; HEK293T ELG1-luciferase reporter, luminescence, 16 h; Potency, µM (highest dose often 46 µM), hits mostly activators; hit rate 1.3% among 330,000; also: nearly all actives have a fitted effect of over 60% in size
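Luminescence read-out: rising ELG1-luciferase signal, reflecting elevated ELG1 protein under genetic stress, flags genotoxic compounds. Cells were treated for 16 hr at 37 °C before ONE-Glo detection.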
NPC1 prom act – NPC1 promoter activation; Huh7 NPC1 promoter luciferase reporter, 24 h; hit rate 2.4% among 320,000; Potency, µM (titrated, usually from 9.22 µM), hits mostly activators; also: nearly all actives have a fitted effect of over 60% in size
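Stably transfected Huh7 (NPC1 promoter→luciferase), 1500 cells/well in Opti-MEM + 10% FBS, 2 h settle, then compound 24 h at 37 °C. Luminescence after 10 min with Amplite reagent.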
FLuc counter – inhibits or activates purified firefly luciferase, miR-21 counter-screen; hit rate 6.9% among 360,000; Potency, µM (series often up to 57.5 µM), usual class: inhibitors; purified FLuc, Km substrates, luminescence inhibition; P08659; also: nearly all actives have a fitted effect of over 55% in size
Target sequence (P08659 whole entry, looked up): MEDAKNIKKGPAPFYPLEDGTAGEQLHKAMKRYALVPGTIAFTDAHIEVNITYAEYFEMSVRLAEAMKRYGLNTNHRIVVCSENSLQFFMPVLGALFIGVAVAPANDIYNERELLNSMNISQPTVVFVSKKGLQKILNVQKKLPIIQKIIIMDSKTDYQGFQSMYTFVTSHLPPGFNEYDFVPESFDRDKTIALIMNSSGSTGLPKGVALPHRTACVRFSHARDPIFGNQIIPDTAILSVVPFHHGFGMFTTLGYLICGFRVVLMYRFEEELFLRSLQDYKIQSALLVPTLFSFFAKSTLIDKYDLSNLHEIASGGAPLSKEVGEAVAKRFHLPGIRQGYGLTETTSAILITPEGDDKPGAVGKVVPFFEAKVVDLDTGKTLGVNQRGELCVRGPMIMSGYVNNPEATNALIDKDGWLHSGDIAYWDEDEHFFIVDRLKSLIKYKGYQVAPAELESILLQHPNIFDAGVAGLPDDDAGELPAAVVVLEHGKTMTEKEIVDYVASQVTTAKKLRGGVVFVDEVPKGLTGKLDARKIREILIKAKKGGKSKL
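Purified P. pyralis luciferase, 10 nM final, with Km-level 10 uM D-luciferin and 10 uM ATP in 50 mM Tris acetate pH 7.5, 10 mM Mg acetate, 0.01% Tween-20, 0.05% BSA; 6-point qHTS titration about 60 µM downward; luminescence read.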
SMN2 splice up – enhancers of SMN2 splice variant expression | HEK293 SMN2-luciferase splicing reporter, luminescence, 30-36 h | Potency, µM (highest dose often 46.1 µM), actives largely listed as activators | hit rate 2.8% among 210,000 | AID 1458; also: nearly all actives have a fitted effect of over 55% in size
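qHTS luciferase splicing reporter: luminescence rises when SMN2 exon 7 is included in transfected HEK293 cells. Compound exposure lasted 30-36 h at 37C, with 4.5 mM final sodium butyrate as control, followed by a ONE-Glo read.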
Hits are given with their value; . = inactive; ? = inconclusive; / = not tested or not shown; [ ] = remark or other dose. An excerpt weighted towards active compounds, which were near 7.5% of everything screened. Calls follow the shape of the dose curve; as a rule, active = well fitted curve in the direction sought with a large enough effect; inconclusive = small, poorly fitted or top-dose-only effect, or another doubt; inactive = no such curve, though single readings can be large; an effect the other way counts as inactive or inconclusive.

SMILES	Rab9 promoter act	Luc counter	ELG1 genotoxic	NPC1 prom act	FLuc counter	SMN2 splice up
CCC(Oc1ccc(F)cc1)C(=O)Nc1nc(-c2ccc(F)cc2)ns1 (configuration not stated)	/	/	/	/	.	.
COc1ccc(/C=C2\Oc3cc(OCC(=O)N4CCC[C@H]4CO)ccc3C2=O)c(OC)c1	.	/	.	.	13µM	/
CC(C)(C)OC(=O)N1CCC(c2cc(=O)n3[nH]c(-c4ccc(Cl)cc4)cc3n2)CC1	.	.	.	.	.	.
CCn1nnnc1SCC(=O)c1ccc(C)cc1	?	.	?	?	15µM	.
CCOc1nc(-c2ccc(Cl)cc2)nc2ccccc12	.	.	.	.	.	.
O=C(NCc1ccccn1)Nc1cc(Cl)cc(Cl)c1	.	/	.	.	.	/
COc1ccccc1C(=O)NC(=S)N1CCCc2ccccc21	.	.	.	.	21µM	.
Cc1ccc(-c2nc3cc(Cl)ccc3o2)cc1NC(=O)COc1ccc(F)cc1	/	/	/	/	.	/
CC(=O)c1ccc(OCCCC(=O)Nc2ccc3c(c2)OCCO3)cc1	.	/	.	.	.	/
COc1ccc(C2CC(c3ccccc3)=NN2C(=O)c2cccs2)cc1 (configuration not stated)	?	/	.	.	17µM	/
C=C1SC(=Nc2c(C)cc(C)cc2C)N(C(=O)c2sc3ccccc3c2Cl)C12CCCCC2	.	/	.	.	.	/
O=C(c1cc(-c2ccccc2)nc2ccccc12)N1CCN(c2ccccn2)CC1	.[1.84 µM]	.	.	.	12µM	.
O=C(O)c1cc(/C=C/c2ccc(N3CCOCC3)cc2)nc2ccccc12	?	11µM	.	?	0.48µM	?
O=[N+]([O-])c1ccc(C2Oc3ccccc3C3CC(c4ccccc4)=NN32)s1 (configuration not stated)	.	.	?	.	9.5µM	25µM
Cc1ccc(NC(=O)CCC(=O)N2Cc3ccccc3Oc3ncccc32)cc1F	/	/	/	/	.	/
O=C(Nc1ccc(-c2nc3cccnc3s2)cc1)C1CCCO1 (configuration not stated)	0.1µM	?	?	0.13µM	0.6µM	1.1µM
CN1CCC[C@@H]1c1cccnc1.O=C(O)c1ccccc1O.O=C([OH2+])c1ccccc1O.O=C([OH2+])c1ccccc1O.O=C([OH2+])c1ccccc1O.[Cu]	/	.[7.66 µM]	/	/	/	.[9.22 µM]
COc1ccc(-c2cc(C(F)(F)F)n3ncc(-c4ccccc4)c3n2)cc1	/	/	/	/	.	.
COc1ccccc1NS(=O)(=O)c1ccc(C(=O)NCC(c2cccs2)N2CCOCC2)cc1 (configuration not stated)	/	/	.	/	/	/
COc1ccc(C2CC(=O)N(C)c3ccccc3S2)cc1OC (configuration not stated)	4µM	.	18µM	.	?	.
Cc1cccc(-c2nnc(NC(=O)c3ccco3)s2)c1	3.2µM	/	21µM	2.8µM	11µM	/
CCc1noc(C)c1C(=O)NC1CC(C)(C)Cc2c1cnn2-c1ccccc1 (configuration not stated)	.	/	.	.	.	/
CCCC(=O)Nc1nc2ccc(C(=O)OCC)cc2s1	?	.	10.3µM	0.631µM	?	17.8µM
Cc1nc(SCC(=O)OC(C)(C)C)c2c3c(sc2n1)CCCC3	/	/	/	/	.	.
COc1cccc(Oc2ccc(C(F)(F)F)cc2N)c1	.	.	?	.	24µM	.[1.84 µM]
SMILES	Rab9 promoter act	Luc counter	ELG1 genotoxic	NPC1 prom act	FLuc counter	SMN2 splice up
CCN(Cc1ccccc1)C(=O)c1nc(-c2cccc(F)c2)n2c1CCCCC2	/	/	/	/	.	/
COc1ccc(C(=O)N/N=C/c2c(C)[nH]c(=O)[nH]c2=O)cc1	.	.	.	.	.	.
CC(=O)OC[C@@]1(O)C[C@@]23CC[C@@H]4c5ccoc5CC[C@@]4(C)[C@@H]2CCC1C3	/	.	/	/	/	.
COc1ccccc1NC(=O)CSc1nnnn1-c1ccc(F)cc1	.	/	.	.	.	/
Cc1nc2c(-c3ccc(F)cc3)cnn2c(N)c1-c1ccccc1	.	/	0.58µM	.	0.239µM	/
COc1ccc(/C=N/NC(=O)CCc2ccccc2)cc1O	.	.	.	.	.	.
Cc1ccc(N2CC(C)Cn3c2nc2c3c(=O)n(CC(=O)O)c(=O)n2C)cc1 (configuration not stated)	/	/	/	/	.	.
COc1ccc2nc3ccccc3nc2c1N	3.2µM	/	18µM	2.2µM	4.8µM	/
CCn1c(=O)n(CC)c2cc(N3CCCC3)c(NC(=O)c3cc(Cl)ccc3OC)cc21	.	/	.	.	.	/
O=C(/C=C/c1ccc(-c2ccccc2[N+](=O)[O-])o1)c1ccc(F)cc1	.	.	.	.	13µM	.
CC(C)(C)c1ccc(-c2cc(N)n[nH]2)cc1	.	.	.	.	9.5µM	.
CSc1cccc(NC(=O)/C=C/c2ccco2)c1	?	.	?	.	19µM	.
O=C(COc1ccc(F)cc1)Nc1nc2c(s1)CCCC2	?	/	?	?	26.9µM	/
Cc1ccc(-c2cc(C(=O)N3CCCCCC3)no2)cc1	0.56µM	/	?	0.5µM	1.5µM	/
C=CCn1c2ccccc2c(=O)c2cc(C#Cc3ccccn3)ccc21	.	/	.	4µM	7.6µM	/
O=C(NCC1CCCO1)c1sc(=S)n2c1[nH]c(=O)c1ccc(C(=O)N3CCCCC3)cc12 (configuration not stated)	.	.	.	.	21µM	.
Cc1cc(NC(=O)NCc2ccccc2)c(=O)n(Cc2ccc(F)cc2)c1	.	/	.	.	1.7µM	/
CNC(=S)NNC(=O)c1cc(-c2cccnc2)nc2ccccc12	.	/	.	.	.	/
CCOC(=O)C(CC)n1nnc2sc(-c3ccccc3)cc2c1=O (configuration not stated)	/	/	/	/	21µM	.
O=C1Nc2ccccc2N(O)N1c1cc(-c2ccc(Cl)cc2)[nH]n1	.	.	.	.	8.5µM	.
COc1cc(/C=N/NC(=O)CCn2nnc3ccccc32)ccc1O	.	.	.	.	15.1µM	.
CCc1ccc(NC(=O)C(=O)NCCc2sc(-c3ccc(C)cc3)nc2C)cc1	/	/	/	/	.	/
CCCN(Cc1nnc(-c2ccccc2Cl)o1)C(=O)c1cc2ccccc2o1	.	/	.	.	?	/
O=C(NCc1ccccc1)Nc1cccn(Cc2cccc(F)c2)c1=O	.	.	.	.	?	.
O=C(Nc1nnc(COc2ccccc2)s1)c1ccco1	.	.	.	.	.	.
SMILES	Rab9 promoter act	Luc counter	ELG1 genotoxic	NPC1 prom act	FLuc counter	SMN2 splice up
COc1cc(/C=N/N(C)c2ccccc2)ccc1O	?	.	4.6µM	?	2.4µM	?
COc1cccc(CSc2nc(-c3ccccc3F)nc3c2Cc2c(CO)cnc(C)c2O3)c1	/	/	/	/	.	/
Cc1nc(NC(=O)c2ccc(F)cc2)sc1C(=O)Nc1ccc2c(c1)CCC2	.	?	.	.	13µM	?
OCC1(C2=NOC(O)(C(F)(F)F)C2)CCCCC1 (configuration not stated)	.	.	.	.	.	.
O=C(N/N=C/c1ccccn1)c1cc([N+](=O)[O-])cc([N+](=O)[O-])c1	.	.	.	.	.	.
Cc1ncsc1C(=O)Nc1nc2c(s1)CCCC2	1µM	6.3µM	?	2.5µM	7.6µM	11µM

Source: PubChem
